The results in this text go back to PubChem BioAssay AID1053118 (Broad Institute, 2014).

Potency and affinity values are given separately. Activity calls are given as the source filed them.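 Rule for the calls: active = fitted half-maximal concentration for ATP signal loss at most twice the top valid dose; inconclusive = flat curve between -70 and -30%, or an invalid fit; inactive = flat within ±30%, wrong direction, or potency past limit.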

This assay is described as follows: HepG2 cell cytotoxicity, dose response, cytotoxicity control, cherry-picks, set 5 (AID 1053118). The settings on record: HepG2 viability, ATP luminescence, 72 h; series mostly up to 26 µM.
`Cc1cccc(N2CCN(S(=O)(=O)c3cn(C)cn3)CC2)c1C`: the result was inactive.

Turning to `Cc1ccc(S(=O)(=O)N2CC[C@@H]3[C@H]2c2cc(-c4cccc(C(=O)N(C)C)c4)ccc2N[C@@H]3CO)cc1`, the compound was classed as inactive.

Regarding `N#C[C@@H]1[C@H](c2ccccc2C2=CCCCC2)[C@@H](CO)N1S(=O)(=O)c1ccccc1`, the result was inactive.

With `COc1ccccc1CNc1nc(NCc2cnc(C)cn2)c2sccc2n1`, the outcome was inactive.

Take `COCC(=O)Nc1ccc2c(c1)C(=O)N(C)[C@@H]1CC[C@@H](CC(=O)NCc3ccccc3Cl)O[C@@H]1CO2`: the result was inactive.

For `O=C(Nc1ccccc1F)N1C[C@@H]2[C@H](c3ccccc31)[C@@H](CO)N2C(=O)C1CC1`, the result was inactive.

Regarding `COCC(C)n1c(SCc2nc(N)nc(Nc3ccccc3C)n2)nc2ccccc2c1=O` (centres undefined), the outcome was inactive.

With `C[C@H]1CN([C@@H](C)CO)C(=O)c2cc(NC(=O)C3CCCCC3)ccc2O[C@@H]1CN(C)Cc1ccc(-c2ccccc2)cc1`, the outcome was inactive.

In the case of `O=S(=O)(c1cccc(F)c1)N1CC[C@H]2[C@H](CO)Nc3ccc(-c4cccc(F)c4)cc3[C@H]21`, the call was inactive.

Consider `CN(C)C(=O)c1ccc(-c2ccc3c(c2)[C@@H]2[C@@H](CCN2C(=O)c2ccc(F)cc2)[C@@H](CO)N3C)cc1`, for which the call was inactive.

For the compound `CCOc1cccc(C(=O)Nc2ccc(N(CC)CC)cc2)c1`, the compound was classed as inactive.

For the compound `CCOC(=O)c1nnn(-c2ccc(OC)cc2)c1N`, the call was inactive.

`COC(=O)C[C@@H]1CC[C@@H]2[C@H](COc3ccc(NC(=O)Cc4cccs4)cc3C(=O)N2C)O1`: the call was inactive.

On to `CN(C)C(=O)c1ccc(-c2ccc3c(c2)[C@@H]2[C@@H](CCN2C(=O)c2ccc(F)cc2)[C@H](CO)N3C)cc1`, for which the compound was called inactive.
